PubChem BioAssay
Unmarked numbers belong to inactive results. The rule behind the calls is not given here.

System: Aerobactin synthetase IucA (Klebsiella pneumoniae, hypervirulent)
Assay: IucA enzyme inhibition, biochemical, LOPAC library, absorbance readout (AID 1346212);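 note: 100% = no compound wells and 0% = no enzyme wells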
Settings: IucA enzyme assay, absorbance (OD) readout; stronger effect = lower value;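 tested at 8 µM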

SMILES	remaining activity [%]
C1CCC(N=C(NC23CC4CC(CC(C4)C2)C3)N2CCOCC2)CC1	122
CN1CCc2c(cc(O)c(O)c2Cl)C(c2cccc(Cl)c2)C1 (centres undefined)	96.8
CC[C@H](CO)Nc1nc(NCc2ccccc2)c2ncn(C(C)C)c2n1	123
O=C(O)Cc1c[nH]c2ccc(O)cc12	101
NC[C@@H]1O[C@H](C23CC4CC(CC(C4)C2)C3)Cc2c1ccc(O)c2O	111
COC(=O)C1=C(C)NC(C)=C(C(=O)OC(C)(C)CN(C)CCC(c2ccccc2)c2ccccc2)C1c1cccc([N+](=O)[O-])c1 (centres undefined)	109
COc1cc(=O)n(C)c2c(OCC(O)C(C)(C)O)cccc12 (centres undefined)	108
COC(=O)c1c(C)[nH]c(C)c1C(=O)c1ccccc1Cc1ccccc1	96.6
N=C(N)c1ccc(N)cc1	112
O=c1[nH]c(=O)n([C@H]2C[C@H](O)[C@@H](CO)O2)cc1Br	96.4
O=C(O)CCC(=O)N1CCCC1C(=O)O (centres undefined)	98.4
Cc1cccc(/C=C/c2ccccc2)n1	81
Cn1cnc2c(NCc3ccccc3)nc(NCCO)nc21	119
Clc1nccc2c1ccc1ccccc12	109
O=C(O)/C=C1\CCCc2ccccc2C1O (centres undefined)	119
CC(C)Oc1cccnc1N(C)C1CCN(Cc2ccc(I)cc2)CC1	97.8
CN1CCc2cc(O)c(O)cc2C(c2ccccc2)C1 (centres undefined)	105
Cc1cccc(C)c1NC(=O)C(C)N (centres undefined)	95.4
C[N+](C)(C)CC=O	101
Cc1ccc(S(=O)(=O)/C=C/C#N)cc1	100

SMILES	remaining activity [%]
c1ccc(C(NCCNC(c2ccccc2)c2ccccc2)c2ccccc2)cc1	117
O=C1C(SCCO)=C(SCCO)C(=O)c2ccccc21	117
COc1cc(N)c(Cl)cc1C(=O)OCCN1CCCCC1	110
Cc1ccc2c(c1)C(N1CCN(C)CC1)=Nc1cccnc1N2	126
CCCCCCCCc1ccc(-c2ccc(C(=O)O)cc2)cc1	124
O=C(NCCNCC(O)COc1ccc(O)cc1)N1CCOCC1 (centres undefined)	118
COCc1nc2c([nH]1)c(=O)n(C)c(=O)n2CC(C)C	112
CN1CC[C@]2(CCN3CCc4c(oc5ccccc45)[C@@H]3C2)N(C)C1=O	109
COc1ccccc1N1CCN(CC(O)COc2cccc3ccccc23)CC1 (centres undefined)	96.1
OC(CN1CCN(c2cccc(Cl)c2)CC1)C(c1ccccc1)c1ccccc1 (centres undefined)	114
CCCCCCCCCCCCCCCCCCOC[C@H](COP(=O)([O-])OCC[N+](C)(C)C)OC	119
Cn1c(=O)c2[nH]c(-c3ccc(S(=O)(=O)O)cc3)nc2n(C)c1=O	117
CCCCN1CCC(n2c(=O)[nH]c3ccccc32)CC1	110
CN(C(=O)CCCOc1ccc2[nH]c(=O)ccc2c1)C1CCCCC1	124
Fc1ccc(CN(C2=NCCN2)c2c(Cl)cccc2Cl)cc1	113
c1ccc(CN2CCC3(CCCc4ccccc43)CC2)cc1	103
Cc1ccccc1N1CCN(S(=O)(=O)C[C@@]23CC[C@H](CC2NC(=O)[C@H](N)CCS(C)(=O)=O)C3(C)C)CC1 (some centres undefined)	121
CN1[C@@H]2CC(OC(=O)[C@H](CO)c3ccccc3)C[C@H]1[C@@H]1O[C@@H]12 (some centres undefined)	105
O=C(O)c1cc(=O)cc(C(=O)O)[nH]1	122
